Rab9 prom act – qHTS Assay for Rab9 Promoter Activators. AID 485297, 2010. Huh7 Rab9 promoter-luciferase reporter, luminescence, 24 h. Potency, µM (titrated, usually from 9.22 µM), for inactives: top-dose activation, negative = inhibition, most hits filed as activators. hit rate 2.8% among 320,000; also: % of control where 0% means no effect; nearly all actives have a fitted effect of over 60% in size
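Quantitative HTS format; Huh7 Rab9-luciferase reporter cells (1500/well) receive compound 2 h post-plating, incubate 24 h at 37 °C, then get luciferase reagent for 10 min before luminescence reading.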
FLuc modulator – qHTS profiling assay for firefly luciferase inhibitor/activator using purifed enzyme and Km concentrations of substrates (counterscreen for miR-21 project). Potency, µM (series often up to 57.5 µM), for inactives: at the highest dose activity change, negative = inhibition, hits mostly inhibitors. Luciferin 4-monooxygenase (Photinus pyralis), P08659. AID 588342, 2011. purified FLuc, Km substrates, luminescence inhibition. hit rate 6.9% among 360,000;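 also: plate controls were vehicle for no effect and reference inhibitor for full effect; nearly all actives have a fitted effect of over 55% in size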
Target sequence (P08659 whole entry, looked up): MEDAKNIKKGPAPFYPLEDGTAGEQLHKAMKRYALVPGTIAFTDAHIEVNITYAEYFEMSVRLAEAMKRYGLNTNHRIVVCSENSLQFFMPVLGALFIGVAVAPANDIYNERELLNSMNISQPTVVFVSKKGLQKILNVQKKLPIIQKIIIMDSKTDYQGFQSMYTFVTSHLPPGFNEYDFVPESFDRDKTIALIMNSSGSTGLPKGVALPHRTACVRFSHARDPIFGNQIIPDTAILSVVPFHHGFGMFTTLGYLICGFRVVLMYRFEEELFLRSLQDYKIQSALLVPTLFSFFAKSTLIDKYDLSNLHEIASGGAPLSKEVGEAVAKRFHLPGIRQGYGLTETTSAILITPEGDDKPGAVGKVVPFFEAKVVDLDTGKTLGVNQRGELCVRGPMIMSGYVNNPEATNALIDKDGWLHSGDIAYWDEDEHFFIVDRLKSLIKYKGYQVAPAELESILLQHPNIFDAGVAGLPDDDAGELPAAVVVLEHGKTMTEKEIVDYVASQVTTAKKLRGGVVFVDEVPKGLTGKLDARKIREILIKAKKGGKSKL
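Purified P. pyralis luciferase, 10 nM final, with Km-level 10 uM D-luciferin and 10 uM ATP in 50 mM Tris acetate pH 7.5, 10 mM Mg acetate, 0.01% Tween-20, 0.05% BSA; 6-point qHTS titration about 60 µM downward; luminescence read.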
NPC1 promoter act – qHTS Assay for NPC1 Promoter Activators; Huh7 NPC1 promoter luciferase reporter, 24 h; Potency, µM (top dose mostly 9.22 µM), without a hit: at the top dose activation, usual class: activators; hit rate 2.4% among 320,000; AID 485313, 2010; also: % of control where 0% means no effect; nearly all actives have a fitted effect of over 60% in size
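Luciferase expression driven by the NPC1 promoter was measured in stably transfected Huh7 cells after a 24 h compound incubation, using a luciferase reagent and a luminescence read.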
Luc counter – Counterscreen for Luciferase (Kinase-Glo TM) Inhibition; Kinase-Glo luciferase, ATP luminescence, 8 min; Potency, µM (series often up to 38.3 µM), for inactives: at the highest dose activity change, negative = inhibition, actives largely listed as inhibitors; hit rate 0.28% among 200,000; AID 1379, 2008; also: % is scaled to controls: 0 for no effect and ±100 for the full control effect; nearly all actives have a fitted effect of over 60% in size
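Compound is pinned into ATP-containing buffer (10 uM ATP, imidazole pH 7.2, 7 mM MgCl2). Kinase-Glo luciferase reagent is then added. Light output is recorded following an 8-min room-temperature incubation.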
ELG1 genotox – qHTS screen for small molecules that induce genotoxicity in human embryonic kidney (HEK293T) cells expressing luciferase-tagged ELG1; HEK293T ELG1-luciferase reporter, luminescence, 16 h; Potency, µM (series often up to 46 µM), inactives show at the highest dose activity change, positive = activation, actives largely listed as activators; hit rate 1.3% among 330,000; also: % of control where 0% means no effect; nearly all actives have a fitted effect of over 60% in size
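DMSO vehicle served as control against compound-treated ELG1-luciferase HEK293T cells; exposure lasted 16 hr at 37 °C and 5% CO2, followed by ONE-Glo luminescence detection after 30 min.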
SMN2 splice up – qHTS Assay for Enhancers of SMN2 Splice Variant Expression. hit rate 2.8% among 210,000. HEK293 SMN2-luciferase splicing reporter, luminescence, 30-36 h. Potency, µM (highest dose often 46.1 µM), without a hit: top-dose activity change, positive = activation, usual class: activators; also: % of control where 0% means no effect; nearly all actives have a fitted effect of over 55% in size
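qHTS luciferase splicing reporter: luminescence rises when SMN2 exon 7 is included in transfected HEK293 cells. Compound exposure lasted 30-36 h at 37C, with 4.5 mM final sodium butyrate as control, followed by a ONE-Glo read.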
* marks the source's active call; other numbers are inactive results; ? = inconclusive; / = no result given; [ ] = remark or other dose. Sampled rows, rich in hits. Any-hit rate of the full collection: about 7.5%. Calls follow the shape of the dose curve; as a rule, active = well fitted curve in the direction sought with a large enough effect; inconclusive = small, poorly fitted or top-dose-only effect, or another doubt; inactive = no such curve, though single readings can be large; an effect the other way counts as inactive or inconclusive. Potency is read from the fitted curve at half-maximal effect.

SMILES	Rab9 prom act	FLuc modulator	NPC1 promoter act	Luc counter	ELG1 genotox	SMN2 splice up
CCCSc1oc(-c2cccs2)nc1S(=O)(=O)c1ccc(Cl)cc1	/	-8.4%	/	/	/	-10.5%
O=C(NC(=S)Nc1nc2ccccc2s1)c1ccco1	?	1.51µM*	?	-5.1%	?	11.2µM*
Cc1ccc(-n2ncc3c(SCC(N)=O)ncnc32)cc1C	3.16µM*	5.36µM*	3.98µM*	/	?	/
COc1ccc(N2CCN(C(=O)c3ccc4nc(N5CCC(C)CC5)sc4c3)CC2)cc1	/	?	/	/	/	5.9%
COc1ccc(Nc2c(-c3ccc(C)o3)nc3cc(C)ccn23)cc1	/	16.9µM*	/	/	/	-4.2%
COc1ccc(OC)c(NC(=O)c2c(NCc3ccc(N(C)C)cc3)sc3c2CCCC3)c1	/	1.7%	/	/	/	/
COc1ccc(Nc2nc(N)nc(CSc3nnc(C)s3)n2)cc1	?	26.9µM*	26.4%	1.3%	?	22.4µM*
COC(=O)CNC(=O)c1cccc(Cl)c1	-1.5%	-2.1%	-3.5%	-1.9%	-0.4%	7.5%
Cc1ccccc1NC(=O)c1ccc(NC(=O)c2ccco2)cc1	13.2%	?	12.4%	-1.0%	?	1.1%
COc1ccc(-c2nn(-c3ccccc3)cc2C(=O)NCCCn2ccnc2)cc1	1.9%	-13.6%	-3.1%	1.8%	-3.4%	-6.3%
O=C(NCCSc1ccccc1)c1ccc(Br)cc1	0.562µM*	1.35µM*	0.794µM*	-4.0%	3.26µM*	6.31µM*
C=CCC(CC=C)(CNC(=O)C(=O)Nc1ccc(C)cc1)c1ccccc1	/	-9.7%	/	/	/	17.0%
Cc1nc2c(-c3ccc(Cl)cc3)cnn2c2c1CCC2	?	?	?	3.5%	3.9%	25.1%
COc1cc(C)c2c(=O)cc(-c3ccccc3)oc2c1	/	/	/	-8.8%	/	11.2µM*
Cc1ccc(CNC(=O)c2ccc3c(=O)[nH]c4c(C(=O)NCC5CCCO5)sc(=S)n4c3c2)cc1 (stereo not given)	0.8%	19µM*	-2.1%	-0.1%	-10.1%	-5.2%
COc1cc(CN2CCNC(=O)C2CC(=O)N2CCCN(C(C)=O)CC2)cc(OC)c1 (stereo not given)	7.8%	-0.9%	1.4%	/	10.8%	/
O=C1/C(=C/c2ccc([N+](=O)[O-])cc2)CCc2ccccc21	?	0.151µM*	27.7%	/	7.3µM*	/
Cc1cc(C)n(C(=O)CNC(=O)c2ccc(C(C)(C)C)cc2)n1	0.8%	7.57µM*	-2.4%	/	9.6%	/
O=C(CCN1C(=O)/C(=C/c2cccs2)SC1=S)Nc1ccc(C(=O)O)c(O)c1	-0.6%	16.9µM*	-1.8%	/	1.9%	/
CCCCOc1ccc(C(=O)Nc2ccc(CN3CCOCC3)cc2)cc1	-23.8%	?	-9.5%	/	-1.2%	/
COc1cccc(-c2nn(-c3ccc(C)cc3)cc2C(=O)N2CCc3cc(OC)c(OC)cc3C2)c1	1.3%	5.36µM*	-2.6%	/	-22.5%	/
CCN(CC)c1ccc(/C=N/n2c(=S)[nH]nc(C)c2=O)cc1	10.8%	15.1µM*	10.9%	/	-1.0%	/
COc1cc(NC(=O)N2CCC(CN3CCCCCC3)CC2)cc(OC)c1OC	/	1.6%	/	/	/	/
O=C1/C(=C/N(C(=O)c2ccco2)c2ccc(Br)cc2)Sc2ccccc21	?	0.338µM*	?	-20.3%	11.6µM*	/
CCOc1cccc2cc(C(=O)NCc3ccc(F)cc3)c(=N)oc12	-2.0%	15.1µM*	-3.0%	/	?	/
SMILES	Rab9 prom act	FLuc modulator	NPC1 promoter act	Luc counter	ELG1 genotox	SMN2 splice up
O=C(Nc1ccccc1)c1ccc(-c2ccccc2Cl)o1	?	6.01µM*	28.8%	-2.8%	?	?
CC(C)C(=O)N1CCc2cc(-c3csc(N)n3)ccc21	3.55µM*	13.5µM*	?	0.3%	21.6%	12.6µM*
O=C(N/N=C/c1ccc(N2CCOCC2)cc1)c1ccncc1	-7.3%	?	1.7%	/	-0.2%	/
CC1(C)CC(=O)C(N=Nc2cccc([N+](=O)[O-])c2)=C(O)C1	19.8%	10.7µM*	0.1%	/	18.3µM*	/
Clc1nnc(NN=C2CCCC2)c2ccccc12	1.3%	?	-5.5%	-4.3%	1.9%	-9.4%
Oc1ccccc1-c1nc(/C=C/c2ccccc2Cl)no1	/	0.19µM*	/	/	/	-1.7%
O=C(CC(=O)Nc1ccccc1F)Nc1ccccc1F	-4.4%	-8.7%	0.3%	/	2.5%	/
Cc1ccc(-c2nc3c4ccccc4ccn3c2CN2CCCCC2)cc1	11.8%	?	1.2%	/	8.5%	/
O=C(N/N=C/c1ccc(-c2cccc(C(F)(F)F)c2)o1)c1ccccc1O	0.2%	2.1%	-1.7%	-1.0%	-4.7%	2.7%
CCC(Sc1nc2nccnc2c(=O)n1Cc1ccc(Cl)cc1)C(=O)NC1CCCCC1 (stereo not given)	/	-0.1%	/	/	/	/
O=C(O)c1cccc(NC(=O)c2cn(-c3ccccc3)nc2-c2ccc(F)cc2)c1	22.0%	4.78µM*	-4.3%	/	8.5%	/
Cc1cc2ncc(-c3ccc(Cl)cc3)c(N)n2n1	3.98µM*	9.53µM*	?	-3.0%	14.6µM*	12.6µM*
CCOC(=O)CNC(=S)N(Cc1ccccc1)Cc1cccnc1	-3.8%	-1.5%	-0.7%	0.8%	26.1%	-8.7%
COc1ccccc1Nc1nc(-c2sc(N)nc2C)cs1	3.3%	?	-0.3%	/	1.1%	/
Cc1ccc(CSCC(=O)N(C)CC(=O)Nc2ccc(Cl)c(Cl)c2)cc1	-0.3%	-2.7%	-1.8%	/	-13.4%	/
COc1cc(/C=C/C(=O)c2ccc3c(c2)OCCO3)cc(OC)c1OC	-13.7%	?	-14.7%	/	-5.7%	/
COc1cc(/C=C2\SC(=S)N(Nc3ccccc3)C2=O)ccc1O	20.0%	5.36µM*	-3.5%	-10.2%	?	4.0%[1.84 µM]
CCc1ccc(N2CC(C(=O)Nc3ccc(S(=O)(=O)NCC4CCCO4)cc3)CC2=O)cc1 (stereo not given)	1.9%	0.1%	0.3%	/	-0.4%	/
COc1ccccc1CNC(=O)COC(=O)C1CCN(c2ccc(C(F)(F)F)cn2)CC1	1.9%	6.8%	2.0%	/	-0.3%	/

High-throughput results from PubChem BioAssay.
